Source: PubChem (National Center for Advancing Translational Sciences (NCATS))
RE007 growth inh – less growth of the S. pombe RE007 Vpr strain | Potency, µM (doses to about 92.2 µM), for inactives: at the top dose activity change, negative = less growth, usual class: inhibitors | actives 0.21% (n = 360,000) | S. pombe RE007 Vpr strain, BacTiter-Glo ATP luminescence, 24 h; active = well fitted falling curve with a large enough effect; inconclusive = small, poorly fitted or top-dose-only effect; inactive = no such curve, though single readings can be large or run the other way; note: nearly all actives have a fitted effect of over 50% in size
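Fission yeast RE007 carrying one integrated HIV-1 vpr copy, seeded at OD 0.01 in PMG+AL medium with 23 nL pinned compound. Grown 24 h at 30 degrees; viability read by BacTiter-Glo luminescence after 5 min.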
Marburg entry inh – Marburg virus entry inhibition. Marburg virus pseudotyped entry inhibition, cell reporter. Potency, µM (doses to about 37.8 µM), inactives show at the highest dose activity change, negative = inhibition, usual class: inhibitors. actives 1.8% (n = 300,000); calls by dose curve; tested in HEK293 cells
FMDV inh – antivirals against foot and mouth disease virus. FMDV antiviral cell-based qHTS. Potency, µM (series often up to 57.9 µM), for inactives: at the top dose activity change, negative = inhibition, actives largely listed as inhibitors. actives 1.2% (n = 410,000); calls by dose curve; tested in HEK293T cells; note: read-out not given here; nearly all actives have a fitted effect of over 45% in size
LASV entry inh – Lassa virus entry inhibition; Lassa virus pseudotype entry inhibition, cell reporter; Potency, µM (titrated, usually from 37.9 µM), without a hit: at the top dose activity change, negative = inhibition, usual class: inhibitors; actives 1.2% (n = 300,000); AID 540256; calls by dose curve; tested in HEK293 cells; note: nearly all actives have a fitted effect of over 50% in size
HCV inh – HCV inhibition; Huh7.5.1 HCVcc-Cre infection, luciferase reporter, 44 h; Potency, µM (titrated, usually from 41.8 µM), inactives show top-dose activity change, negative = inhibition, actives largely listed as inhibitors; actives 3.4% (n = 340,000)
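Luciferase read-out (15 sec integration) after a 15 min room-temperature substrate step quantifies HCVcc-Cre infection. Cells, 1,000 per well, had compound added 4 h post-plating, then virus at ~0.5 moi, and were cultured 44 h.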
Sm TGR inh – blocks Schistosoma mansoni thioredoxin glutathione reductase | Q962Y6 | purified TGR, DTNB reduction, TNB absorbance 405 nm | Potency, µM (highest dose often 114 µM), for inactives: at the highest dose activity change, negative = inhibition, actives largely listed as inhibitors | actives 3% (n = 360,000) | AID 485364; note: nearly all actives have a fitted effect of over 60% in size
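Kinetic colorimetric format: TGR-catalysed, NADPH-driven DTNB reduction monitored via TNB absorbance. Enzyme dispensed at 20 nM; compound exposure 15 min at room temperature before reaction start.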
Numbers without * were called inactive; u = inconclusive; x = not tested or not shown; ! = not confirmed by another sample; [ ] = dose if it differs, or a comment. Only some compounds are listed: those with a hit (about 7.2% of all), similar ones and a draw of the others. Unless noted, calls come from the whole dose curve; as a rule, active = well fitted curve in the direction sought with a large enough effect; inconclusive = small, poorly fitted or top-dose-only effect, or another doubt; inactive = no such curve, though single readings can be large; an effect the other way counts as inactive or inconclusive. % is set by controls: 0 for no effect and ±100 for the full control effect; potency is the fitted concentration of half-maximal effect.

SMILES | RE007 growth inh | Marburg entry inh | FMDV inh | LASV entry inh | HCV inh | Sm TGR inh
CCc1cc(=O)oc2c3c(cc(OCC(=O)NCc4cccnc4)c12)OC(C)(C)CC3 | 6% | x | -14% | x | u | -13%
CN(Cc1ccco1)C(=O)c1ccc(OC2CCN(Cc3ccccn3)CC2)cc1 | 0% | x | -16% | x | 8% | u
NC[C@H](O)c1ccc(O)c(O)c1 | -8% | 14µM*! | -11% | u | 1% | u
COC(=O)c1c(-c2cccs2)csc1NC(=O)c1ccc(C(C)(C)C)cc1 | x | u | -28% | 1%[46.1 µM] | x | 0%
COc1cc(C(=O)OCC(=O)Nc2ccc(OC(F)F)cc2)cc(OC)c1OC | 3% | u | 0% | u | u | -1%
CCCc1nn2c(=O)cc(COC(=O)C3CCCCC3)nc2s1 | x | x | 17% | 6%[46.1 µM] | x | 0%
CCN(CC)CCCNCC(=O)Nc1ccc2c(c1)CCC2 | -1% | x | 57% | x | 10µM* | 2%
COc1ccc(C(C)=O)cc1COC(=O)c1ccc(N)c([N+](=O)[O-])c1 | -18% | u | u | 11% | 11µM* | 8.9µM*
O=C1C[C@@H](c2ccccc2)[C@H](c2ccc(Br)cc2)O1 | x | -17%[14.2 µM] | x | x | x | x
Cc1c(C(=O)Nc2ccc3oc(-c4cccnc4)nc3c2)oc2ccccc12 | -9% | -19% | -13% | 18µM* | u | -5%
O=C(NCC1CCC2(CCN(Cc3cnn(-c4ccc(F)cc4)c3)CC2)O1)c1ccccc1 (configuration not stated) | x | x | -6% | x | x | x
CCS(=O)(=O)c1nc(S(=O)(=O)c2ccc(Cl)cc2)c(N2CCOCC2)s1 | -2% | x | -1% | x | 2% | 22µM*
CC[C@@](N)(C(=O)O)c1ccc(C(=O)O)cc1 | x | x | -2% | x | x | x
Cc1nc(N2CCOCC2)c2c(C(=O)N3CCN(c4ccc(Cl)cc4)CC3)c(C)oc2n1 | x | x | -22% | 13%[46.1 µM] | x | -7%
COC(=O)c1c(-c2cc(OC)cc(OC)c2)sc2ccc(OC)cc12 | 4% | x | 14% | x | 13µM* | x
COc1cc(OC)c(C(=O)O/N=C(\N)c2ccc(C)cc2)cc1OC | 7% | 7.9µM* | 19% | u | 11µM* | -6%
Cc1nn(CCCC(=O)NCCc2ccccc2)c(C)c1[N+](=O)[O-] | -16% | 9%[46.1 µM] | 0% | 27%[46.1 µM] | 8% | 0%
Cc1ccc(-n2c(=O)[nH]c3cc(C(=O)NCCc4ccccc4)ccc3c2=O)cc1 | x | -1%[46.1 µM] | -13% | -9%[46.1 µM] | x | 2%
Cc1cc(N)ccc1N1CCCC1 | -10% | -17% | -6% | 4% | -9% | 5µM*
CCOC(=O)/C(=C\c1ccc(OC(F)F)cc1)C1=Nn2c(nnc2-c2ccc(Cl)cc2)SC1 | 24% | u | 13µM* | u | u | 1%
Cc1cc(-c2cc(-c3ccc(Cl)cc3)nc(N)c2C#N)co1 | 45µM* | -26% | -15% | u | -22% | 3.2µM*
Cc1ccc(-c2nnc(SCC(=O)N/N=C/c3ccccc3C(=O)O)n2-c2ccc(C)cc2)cc1 | 2% | x | -23% | x | 0% | 11%
CC(C)CSc1nnc(CNC(=O)c2ccccn2)n1C | x | x | -8% | x | x | x
COc1ccc(-c2cnnn2-c2ccc(NC(=O)c3ccc(S(=O)(=O)N(C)C)cc3)cc2)cc1 | x | x | u | u | x | -5%
CCOC(=O)C1=C(C)n2c(s/c(=C3\C(=O)Nc4ccccc43)c2=O)=NC1c1ccc(OC)cc1 (configuration not stated) | -8% | -4% | u | 13% | 15% | 25µM*
O=C1CC(c2ccccc2)Sc2nc3ccccc3n21 (configuration not stated) | -9% | u | -3% | -26% | 5% | 7%
COCCN1CCn2c(nc3cc(NC(=O)NC4CCCCC4)ccc32)C1 | 1% | -29% | 23% | 10% | 1% | 8.9µM*
CCN(CC(=O)Nc1ccc(OC)cc1)C(=O)c1ccccc1Sc1ccccc1C#N | 4% | u | -6% | -18% | 22µM* | -12%
CC1(C)Cc2nc3sc4c(=O)n(CC(=O)NCc5ccco5)cnc4c3cc2CO1 | 6% | u | 47% | -6% | -2% | 35µM*
